DUSP3 inh: inhibitors of human VHR1 phosphatase (DUSP3) | P51452 | recombinant VHR phosphatase, pNPP absorbance | inhibition, % at 13.3 µM | hit rate 0.52% among 290,000 | AID 1654; in the data active = inhibition above about 50%
Target sequence (P51452 whole entry, looked up): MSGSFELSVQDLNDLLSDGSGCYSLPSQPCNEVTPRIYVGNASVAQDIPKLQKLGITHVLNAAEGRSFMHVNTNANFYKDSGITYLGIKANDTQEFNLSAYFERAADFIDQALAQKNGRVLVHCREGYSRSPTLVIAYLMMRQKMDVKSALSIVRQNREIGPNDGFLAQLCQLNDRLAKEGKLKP
Sa RN4220 lethal: S. aureus RN4220 growth inhibition | OD600, 16 h | inhibition, % (test concentration not listed) | hit rate 0.33% among 330,000; in the data active = inhibition above about 85%
PriA SSB inh: inhibitors of Klebsiella pneumoniae PriA binding to SSB C-terminal tail; inhibition, % at 33 µM; AlphaScreen SSBct-PriA binding, biotinylated peptide; AID 1272365; hit rate 0.6% among 430,000; in the data active = inhibition mostly above about 37%, no sharp cut-off; inactive = mostly below about 20%
CCHF vOTU inh-1: CCHFV vOTU protease inhibition. Pep-AMC fluorescence. hit rate 0.55% among 370,000. inhibition, % at 11.5 µM. AID 651958
Sa ugtP lethal: compounds lethal to S. aureus RN4220 ugtP deletion mutant. OD600 growth, 16 h. growth inhibition, % (concentration not given with the values). hit rate 0.54% among 330,000; in the data active = growth inhibition above about 68%
CCHF vOTU inh-2: confirmation of CCHF virus vOTU protease inhibitors; shares compounds with CCHF vOTU inh-1; Recombinant CCHFV vOTU, Pep-AMC fluorescence; inhibition, % at 11.5 µM; hit rate 17% among 1,900
A number is an active result; 0 = inactive; - = not tested or not shown. Shown are actives, neighbours in structure and some others; about 1.5% of the full set was active somewhere. Rule as the data show it, unless noted: active = inhibition above about 30%; inactive = the rest.

SMILES	DUSP3 inh	Sa RN4220 lethal	PriA SSB inh	CCHF vOTU inh-1	Sa ugtP lethal	others
CC(=O)N1CCC(C(=O)Nc2cnn(C3CCOCC3)c2)CC1	-	-	0	-	-
O=C(CNc1ccc(Br)cc1)c1ccccc1	0	0	0	0	0
CC(C)n1c(SC2C(=O)CC(C)(C)CC2=O)nc2c1c(=O)n(C)c(=O)n2C	0	0	0	30	0	CCHF vOTU inh-2=0
Cc1ccc2[nH]c3c(c2c1)CCc1cn[nH]c1-3	0	0	0	38	0	CCHF vOTU inh-2=0
CC(=O)N(c1ccccc1C)c1ccccc1C	-	0	0	34	0	CCHF vOTU inh-2=0
COc1cccc(NC(=O)CN(C)C(=O)CC2Sc3ccccc3NC2=O)c1 (stereo not given)	-	0	0	0	0
COC(=O)[C@]12C[C@H](CC(=O)NCCc3ccccc3OC)C(=O)N(Cc3ccc(Cl)cc3Cl)C1=C[C@H](C(C)(C)C)O[C@@H]2C	-	-	-	30	-	CCHF vOTU inh-2=0
Cc1sc2nc(SCc3nnc(-c4cccs4)o3)n(C3CCCC3)c(=O)c2c1C	0	0	0	31	0	CCHF vOTU inh-2=0
CC(C)CSC1=NSC2=NC(=O)/C(=C\c3cccs3)C(=N)N12	0	0	0	0	0
N#CC(C#N)=C(/C=C/c1ccccc1)C1CC1	-	-	0	-	-
Nc1ccc(S(=O)(=O)N2CCNC(=O)C2)cc1	-	-	0	-	-
COC(=O)c1ccc(S(=O)(=O)N2CC(n3cc(CN4CCCC4=O)nn3)C2)cc1	-	-	0	-	-
COC(=O)NN=Cc1cc(OC)c(O)c([N+](=O)[O-])c1	-	0	0	-	0
CC(=O)Nc1cc(C(C)(C)C)c(O)c(C(C)(C)C)c1	0	0	0	0	0
Nc1c2c(=O)[nH]c(O)cc2nn1-c1ccccc1	-	0	0	62.8	0	CCHF vOTU inh-2=0
Cc1[nH]n(-c2ccccc2)c(=O)c1C(c1cccc([N+](=O)[O-])c1)c1c(C)[nH]n(-c2ccccc2)c1=O	0	0	0	41	0	CCHF vOTU inh-2=0
Nc1ccc2c(c1)C(=O)C(=O)c1ccccc1-2	0	98	0	101	98	CCHF vOTU inh-2=97
O=C1OC(c2cccs2)=N/C1=C\c1ccc(-c2cccc(Cl)c2)o1	0	0	91	0	0
CCCCNC(=O)C[C@H]1C[C@@]2(C(=O)OC)C(=C[C@H](C(C)(C)C)O[C@@H]2C)N(Cc2ccc(Cl)cc2Cl)C1=O	-	-	-	0	-
COC(=O)c1ccc(S(=O)(=O)N2CCCN(S(=O)(=O)c3cnn(C)c3)CC2)cc1	-	-	0	-	-
Nc1c(N(Cc2ccco2)C(=O)COc2ccccc2Cl)c(=O)[nH]c(=O)n1Cc1ccccc1	-	0	0	31	0	CCHF vOTU inh-2=0
O=C(NCc1ccccc1Cl)C(=O)NCC1CCN(C(=O)c2ccncc2)CC1	-	-	0	-	-
COc1cccc(NC(=O)[C@@H](NC(=O)N2CC3C[C@H](C2)Cn2c3cccc2=O)C(C)C)c1	-	-	0	-	-
N#Cc1nc(Cc2ccccc2)oc1N1CCC(C(N)=O)CC1	0	0	0	0	0
COc1ccc(C)cc1NC(=O)Cc1csc(Nc2ccc(F)cc2)n1	-	-	0	-	-
SMILES	DUSP3 inh	Sa RN4220 lethal	PriA SSB inh	CCHF vOTU inh-1	Sa ugtP lethal	others
CCOC(=O)c1c(/N=C/c2cc([N+](=O)[O-])ccc2O)sc(C)c1C	0	-	-	30	-	CCHF vOTU inh-2=0
COC(=O)C(C(=O)OC)C(CC#N)c1ccccc1 (stereo not given)	-	-	0	-	-
COC(=O)C(=O)C=C(O)c1c(C)cc(C)cc1C	-	-	0	-	-
CN(C)c1ccc(-c2ccnc3c2CC(C)(C(=O)Nc2cccc(OC(F)(F)F)c2)O3)cc1 (stereo not given)	-	-	-	0	-
COC(=O)c1c(C)oc2c1cc(NS(=O)(=O)c1ccc(C(=O)O)cc1)c1ccccc12	0	0	0	37.5	0	CCHF vOTU inh-2=0
CCc1cc(-c2cnnn2Cc2ccccc2)ccc1-c1cn(CC(C)C)nn1	-	-	-	29.6	-	CCHF vOTU inh-2=0
O=C(NCCCn1ccnc1)c1noc2c1CCCC2	0	0	0	0	0
O=C(CSc1ccc(-c2ccccn2)nn1)Nc1ccc(F)cc1	-	-	0	-	-
O=C(NCc1cccnc1-c1cccs1)c1ccsc1	-	-	0	-	-
CC(C)N(C)C1=CC(=O)C(N(C)C(C)C)=CC1=O	-	0	0	44	0	CCHF vOTU inh-2=0
COC1=C(N)C(=O)c2nc(-c3nc(C(=O)O)c(C)c(-c4ccc(OC)c(OC)c4O)c3N)ccc2C1=O	0	-	0	-	-
O=[N+]([O-])c1ccc(C2CCCCC2=NOCc2ccccc2F)c([N+](=O)[O-])c1 (stereo not given)	-	0	50.3	-	0
CC(Oc1ccc(Cl)cc1C(N)=O)C(=O)N1CCc2ccccc21 (stereo not given)	-	0	0	0	0
COC(=O)c1cn(NC(=O)c2cc(-c3ccco3)nc3ccccc23)c(=O)c2ccccc12	-	-	0	-	-
COC(=O)/C=C1\OCc2cc(OC)c(OC)cc21	-	-	-	36.9	-	CCHF vOTU inh-2=0
COC(=O)[C@]12C[C@H](CC(=O)NCc3cccc(C(F)(F)F)c3)C(=O)N(Cc3ccco3)C1=C[C@H](C(C)(C)C)O[C@@H]2C	-	-	-	32	-	CCHF vOTU inh-2=0
Cn1c(-c2ccc3nc(N)sc3c2)nc2cc(N)ccc21	0	0	0	34.2	0	CCHF vOTU inh-2=0
CCOc1cc(Nc2ccc(NC(=O)c3cc(Cl)ccc3OC)cc2)nc(C)n1	-	-	0	-	-
O=S(=O)(Nc1nc(-c2ccccc2)cs1)c1cccc(C(F)(F)F)c1	0	0	0	32	0	CCHF vOTU inh-2=0
C/C(CC(=O)Nc1cccc2c1CCCC2)=N\NC(=O)COc1ccccc1	0	-	-	0	-
CC(=O)N1CC(C(=O)Nc2ccc3ncccc3c2)C1	-	-	0	-	-
O=C(NC1CCCCC1)C(c1ccnc2ccccc12)n1c(=O)c(-c2ccco2)nc2ccccc21 (stereo not given)	-	-	-	33	-	CCHF vOTU inh-2=0
COc1cccc2sc(N3CCN(C(=O)c4ccc5c(c4)CCCC5)CC3)nc12	-	-	0	-	-
CC(C)C[C@@H](CN1CCC[C@@H]1CN1C(=S)NC[C@@H]1Cc1ccc(O)cc1)N1C[C@H](Cc2ccc(O)cc2)N(CCc2ccccc2)C1=S	-	-	-	30	-	CCHF vOTU inh-2=0
CN(CC(=O)Nc1ccc(Cl)c(C(F)(F)F)c1)C(=O)CC1Sc2ccccc2NC1=O (stereo not given)	0	0	0	32.8	0	CCHF vOTU inh-2=0
SMILES	DUSP3 inh	Sa RN4220 lethal	PriA SSB inh	CCHF vOTU inh-1	Sa ugtP lethal	others
CCOC(=O)[C@]12CCC=C1N(Cc1ccco1)C(=O)[C@H](CC(=O)NCc1cccs1)C2	-	-	-	33	-	CCHF vOTU inh-2=0
COC(=O)c1nc(-c2ccc3c(n2)C(=O)C(N)=C(OC)C3=O)c(N)c(-c2ccc(OC)c(OC)c2O)c1C	0	0	0	37.2	0	CCHF vOTU inh-2=105.8
COc1cnc(-c2ccccn2)nc1N(C)c1ccccc1	0	-	97.9	0	-
O=C(O)CN1C(=O)/C(=C\c2cc(Br)ccc2OCc2ccc([N+](=O)[O-])cc2)SC1=S	0	0	0	32	0	CCHF vOTU inh-2=0
O=C(c1ccco1)c1ccc(CNC(=O)c2c(F)cccc2Cl)s1	-	-	0	-	-
COc1ccc(C(O)c2nc(-c3ccccc3C)cs2)cc1 (stereo not given)	-	-	-	34	-	CCHF vOTU inh-2=0
CC(=O)c1ccc(N2CCN(C(=O)C3CCC3)CC2)cc1	0	0	0	0	0
Cc1nnc(N/N=C/c2ccco2)n1N	0	-	-	89	-	CCHF vOTU inh-2=0
CCc1nc2c(OCC(=O)C(C)(C)C)cccn2c1N(C=O)CC(=O)N(C)C	-	-	-	0	-
CCOc1ccc(CC(=O)Nc2nccs2)cc1	0	0	0	0	0
COC(=O)c1ccc(C2CCN(C(=O)Cc3cccc(OC)c3)CC2)cc1	-	-	0	-	-
O=C(NC1=C(Nc2ccc(F)cc2)C(=O)c2ccccc2C1=O)c1ccc(Cl)cc1	0	0	0	35	0	CCHF vOTU inh-2=58
CC(=O)Nc1nc(-c2cccs2)cs1	0	0	0	0	0
CC(CC(=O)OCC(=O)NCc1ccc(Cl)cc1)c1ccccc1 (stereo not given)	-	0	0	33	0	CCHF vOTU inh-2=0
CCOC(=O)c1c(NC(=O)/C=C/C(=O)O)sc(C)c1-c1ccc(C(C)(C)C)cc1	0	0	0	45.3	0	CCHF vOTU inh-2=0

Assay outcomes from PubChem.
